The whole screen tested about 97,000 compounds, of which about 140 (0.14%) were called active. The sample as a whole holds a higher share of actives than the screen did. A number with no mark means an inactive call.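 Rule for the calls: active = inhibition above the screen-wide mean inhibition plus 3 SD (cut at about 15% in these data); inactive = the rest.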

In this experiment the target is Ephrin type-B receptor 4 (Homo sapiens) (UniProt P54760). In words: EphB4-ephrin-B2 interaction antagonists, primary screen, biochemical, TNYL-RAW peptide probe, fluorescence polarization (AID 720).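 Note: 0% = DMSO wells and 100% = excess unlabeled TNYL-RAW peptide.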 The note with it: EphB4 LBD / TNYL-RAW-Alexa532 peptide, at 7 µM, stronger effect = higher value. In general terms: In fluorescence polarisation assays a small probe gives low polarisation when free and higher when bound to something large.
Ephrin type-B receptor 4 (Homo sapiens), sequence (P54760 whole entry, looked up, the tested form may be a part): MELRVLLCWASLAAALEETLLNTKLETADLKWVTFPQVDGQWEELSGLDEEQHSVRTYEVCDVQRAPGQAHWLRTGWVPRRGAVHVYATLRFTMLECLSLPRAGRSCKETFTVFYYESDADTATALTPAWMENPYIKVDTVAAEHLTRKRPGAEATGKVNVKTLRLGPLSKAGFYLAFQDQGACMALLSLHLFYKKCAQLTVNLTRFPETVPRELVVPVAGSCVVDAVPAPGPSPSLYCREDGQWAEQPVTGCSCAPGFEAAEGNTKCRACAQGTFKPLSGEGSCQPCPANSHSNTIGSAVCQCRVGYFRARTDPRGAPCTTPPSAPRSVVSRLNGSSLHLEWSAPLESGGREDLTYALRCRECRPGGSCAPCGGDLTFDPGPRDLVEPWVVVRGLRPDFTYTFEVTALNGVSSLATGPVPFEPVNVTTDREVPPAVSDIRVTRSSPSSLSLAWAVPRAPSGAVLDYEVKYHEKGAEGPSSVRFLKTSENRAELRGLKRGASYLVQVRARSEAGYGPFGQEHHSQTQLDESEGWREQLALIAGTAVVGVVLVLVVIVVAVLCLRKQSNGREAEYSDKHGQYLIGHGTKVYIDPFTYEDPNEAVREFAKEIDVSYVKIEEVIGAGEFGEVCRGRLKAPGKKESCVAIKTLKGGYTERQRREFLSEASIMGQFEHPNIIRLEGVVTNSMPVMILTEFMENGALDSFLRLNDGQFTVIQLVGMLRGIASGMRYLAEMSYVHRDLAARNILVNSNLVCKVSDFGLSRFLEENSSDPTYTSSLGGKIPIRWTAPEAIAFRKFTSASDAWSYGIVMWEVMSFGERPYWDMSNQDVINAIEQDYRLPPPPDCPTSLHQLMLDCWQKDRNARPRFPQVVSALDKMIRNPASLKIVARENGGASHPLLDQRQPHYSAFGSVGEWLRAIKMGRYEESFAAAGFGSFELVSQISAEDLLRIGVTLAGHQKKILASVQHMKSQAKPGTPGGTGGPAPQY
Usually inhibition stands for the drop in the measured response relative to a control, in per cent. For `Cc1ccc(NC2(C#N)C(=O)Nc3ccccc32)cc1` (stereo not given), the inhibition was 0.9%.

Take `N=c1c2c3c(sc2nc2n1CCCCC2)CCCC3`: the inhibition is 6.43%. In the case of `O=C(CN1CCN(c2ccc(Cl)cc2)CC1)N1CCCC1`, the inhibition was 4.82%. For `O=C(COC(=O)c1ccc(S(=O)(=O)N2CCc3ccccc3C2)cc1)NC(=O)NCc1ccco1` the value was 3.64%. For `CCCCNC(=O)CSc1nc2ccc(NC(=O)CSc3nnc(COc4ccccc4C)n3C)cc2s1` the value was -4.14%.

For the compound `O=C(Cc1ccc(S(=O)(=O)N2CCOCC2)s1)NCCC(c1ccccc1)c1ccccc1`, the inhibition is -2.3%. With `c1ccc(-c2nc(NCc3ccco3)c3ccccc3n2)cc1`, the inhibition is 4.23%.

With `CN1/C(=c2/s/c(=C3/C(=O)N(c4ccccc4)NC3=Nc3ccccc3)n(C)c2=O)C(C)(C)c2ccccc21`, the inhibition was 0.36%. As for `COc1ccc(CCNC(=O)COC(=O)c2ccc[nH]c2=O)cc1`, the figure is -5.04%; as for `CCOc1cc(C(=O)Nc2c(C)ccc3nsnc23)cc(OCC)c1OCC`, -8.62%. For `CCOCCn1c(C(C)C)nc2ccccc21` the value was 0.96%. For `COCCn1c(=S)[nH]c2cc(C(=O)NCCc3ccc(OC)c(OC)c3)ccc2c1=O` the value was -6.01%. For `O=C(c1ccccc1Oc1ccccc1)N1CCN(c2ccc(F)cc2)CC1`, the inhibition is 1.29%. Turning to `NC(=O)COc1ccc(/C=N/NC(=O)C2CCCN2S(=O)(=O)c2ccc(Cl)cc2)cc1` (stereo not given), the inhibition was 0.72%. Turning to `COc1cccc2c1OCC1COc3c(c(=O)n(C)c(=O)n3C)C21` (stereo not given), the inhibition was 5.25%. As to `CN(C)CCNC(=O)Nc1cccc(Cl)c1Cl`, the inhibition was -7%. `OC(COCCC12CC3CC(CC(C3)C1)C2)CN1CCCCC1` (stereo not given): the inhibition is 2.92%.

In the case of `COc1cc(C)c(C(C)C)cc1S(=O)(=O)n1ccnc1`, the inhibition was 1.74%. For `CCCOc1cc(C)c(S(=O)(=O)n2nnc3ccccc32)cc1C`, the inhibition is -0.8%. As for `COC(=O)Nc1sc2nc(C)cc(C)c2c1-n1cccc1`, the inhibition is -5.41%.

In the case of `NC(=O)c1c(NC(=O)CSc2nnc(-c3ccco3)n2N)sc2c1CCCC2`, the inhibition was 0.73%.

In the case of `CCC(=O)Nc1ccc(C(=O)Nc2cc(C)on2)cc1`, the inhibition was 3.48%. For `O=C1c2ccccc2C(=O)N1CCCc1nc(-c2ccccc2)no1` the value was 5.53%; for `CC(=O)c1cc2c(cc1NC(=O)CN1CCCCCC1)OCO2`, -6.18%; for `Cc1cccc(NC(=S)Nc2ccc(Br)cc2)c1`, 1.26%.

For `O=C(N/N=C\c1cccc(Br)c1)c1ccccc1-n1cccc1`, the inhibition was 1.13%. For `Cc1ccc(C(=O)c2c(NC(=O)c3ccncc3)sc3c2CCCC3)cc1` the value was 1.3%.

Turning to `COc1ccc(NC(=O)NC2CC3CCCC(C2)N3Cc2ccccc2)cc1` (stereo not given), the inhibition is -5.24%.

Consider `CCCn1c(C)cc(C(=O)COC(=O)c2c(C)nn(-c3ccccc3)c2C)c1C`, for which the inhibition is 0.32%.

Regarding `CCCc1nnc(NC(=O)CN2C(=O)c3ccccc3S2(=O)=O)s1`, the inhibition is 18.1% (active). Regarding `CCc1c(-c2ccccc2)nc(N)c(C#N)c1-c1cccs1`, the inhibition is -6.33%. `O=C(Nc1cccc2ccccc12)N1CCN(Cc2ccc3c(c2)OCO3)CC1`: the inhibition is 0.42%. For the compound `ONC(=Nc1ccc(Cl)cc1)c1ccccc1Cl`, the inhibition is -1.3%. On to `O=S(=O)(c1ccc(Br)cc1)n1ccc2ccccc21`, for which the inhibition was 6.94%. Regarding `CCOC(=O)c1cnc(SCC(=O)Nc2cccc(OC)c2)nc1N`, the inhibition was 9.83%. Consider `O=C1Nc2cc(Cl)c(Cl)cc2N(O)N1c1cc(Cl)cc(Cl)c1`, for which the inhibition is 2.41%. Regarding `CCCc1noc2c1/C(=N\O)CCC2`, the inhibition was 7.69%.

Turning to `C=CCc1ccc(OCCOc2cccc(/C=N/n3cnnc3)c2)c(OC)c1`, the inhibition was -1.42%. Take `Nn1c(Cc2cccc3ccccc23)nnc1SCC(=O)N1CC(=O)Nc2ccccc21`: the inhibition was 5.41%. For `Cc1ccc(SC(=O)COc2ccc(C)c(C)c2)cc1`, the inhibition was 3.52%.

Take `Cc1cccc(NC(=O)c2ccc(OCC(=O)NCc3ccccc3)cc2)c1C`: the inhibition was 0.02%. For `O=S(=O)(N/N=C\c1cccn1-c1ccccc1)c1ccc2ccccc2c1` the value was -8.09%; for `Cc1ccc(NC(=S)N/N=C2/CCCc3c(C)cc(C)cc32)cc1`, 0.47%.

`O=P(O)(CP(=O)(c1ccccc1)c1ccccc1)c1ccccc1O`: the inhibition was 4%. `COC(=O)c1ccccc1OCC(=O)N1CCN(c2ccc(Cl)cc2)CC1`: the inhibition is -4.75%. Consider `O=c1c2ccccc2nc2n1C1(CCCCC1)Cc1ccccc1-2`, for which the inhibition is 6.44%. As for `O=c1[nH][nH]c(C(F)(F)F)c1C=NCc1ccccc1Cl`, the figure is 2.43%; as for `O=C(Nc1sc2c(c1-c1nc3ccccc3[nH]1)CCCC2)C1CC1`, -2.93%; as for `Cc1[nH]n(-c2ccccc2)c(=O)c1CCOC(=O)c1ccc(C(F)(F)F)cc1`, 5.95%.

Regarding `CN(C)Cc1ccccc1C1(O)c2ccccc2CSc2ccccc21` (stereo not given), the inhibition was 2.27%. As for `COc1ccc(-c2noc(-c3ccc(C)cc3)n2)cc1`, the figure is -4.98%; as for `CCOC(=O)c1c(NC(=O)/C=C/c2ccco2)sc(C)c1C`, 0.57%; as for `Cc1ccsc1/C=C1\SC(N2CCOCC2)=NC1=O`, -4.07%. On to `CC1CCC2(CC1)NC(=O)N(CC(=O)c1cccn1C)C2=O` (stereo not given), for which the inhibition is 4.98%. For the compound `NC(=O)C1(N2CCCCC2)CCN(C(=S)Nc2ccc(Cl)cc2)CC1`, the inhibition was -1.72%. Consider `O=C(NC1CC1)c1ccc2c(c1)NC(=O)c1ccccc1S2`, for which the inhibition is 0.56%. As for `COc1ccc(/C=C(/NC(=O)c2ccc(C)cc2)c2nc3ccccc3[nH]2)cc1OC`, the figure is -1.55%. For `CS(=O)(=O)N1CCN(c2cccc(Cl)n2)CC1` the value was -3.22%. For `CC(=O)c1cccc(NC(=O)N2CCCC2C(=O)NCCc2ccccc2)c1` (stereo not given) the value was 0.44%; for `O=S(=O)(N1CCOCC1)N1CCN(c2ccccc2F)CC1`, 20.7% (active).

Consider `CCCCc1nnc(NC(=O)CSc2nc(C)cc(=O)[nH]2)s1`, for which the inhibition is 0.99%.

`O=C(CCC(=O)OCc1cccc(C(=O)Oc2ccccc2)c1)Nc1cccc2ccccc12`: the inhibition is 3.74%. As to `CC(C)Oc1ccc(Oc2ccc(C(F)(F)F)cn2)cc1`, the inhibition was -4.38%. `O=C(NCCCCc1ccccc1)C1CC(c2ccc([N+](=O)[O-])cc2)=NO1` (stereo not given): the inhibition was 1.72%. For `CCOC(=O)C1=C(c2ccccc2)N=C2SCC(=O)N2C1c1ccc(O)c(OC)c1` (stereo not given) the value was 2.71%; for `COC(=O)c1ccc(S(=O)(=O)N2CCC(c3nc4ccccc4o3)CC2)cc1`, 2.06%. In the case of `Oc1ccccc1/C=N/n1c(-c2cccs2)n[nH]c1=S`, the inhibition is 15.8% (active). As for `O=C(c1cc2sccc2n1Cc1ccc(F)cc1)N1CCc2ccccc21`, the figure is 4.78%. As for `Clc1ccc(COn2c(-c3ccc(Cl)cc3Cl)nc3ncccc32)cc1`, the figure is 1.17%; as for `O=C(CN1CCN(S(=O)(=O)c2ccc3ccccc3c2)CC1)NC(=O)NC1CCCCC1`, 5.63%. As for `O=C(NCc1ccccc1Cl)c1csc2c1CCCCC2`, the inhibition is 2.57%.

For `O=C(C1=C(O)C(=O)N(Cc2ccccc2)C1c1ccco1)c1ccco1` (stereo not given), the inhibition is -8.37%. As for `O=C(CSCc1ccc([N+](=O)[O-])cc1)NCCSCc1ccccc1`, the figure is 4.49%; as for `COc1ccc(-c2csc3nc(-c4ccccc4F)oc(=O)c23)cc1OC`, -10.2%; as for `O=C(NCC(=O)N(Cc1cccs1)C(C(=O)NC1CCCCC1)c1ccco1)c1cccs1` (stereo not given), -1.39%.

For the compound `COc1ccc(C(=O)OCC(=O)NCC2CCCCC2)cc1S(=O)(=O)N1CCCc2ccccc21`, the inhibition was -0.59%. As for `Cc1ccc(/C=N\n2c(-c3ccccc3)n[nH]c2=S)s1`, the figure is -7.78%; as for `COc1ccc(N(CC(=O)NC2CCCCC2)C(=O)CNC(=O)c2ccco2)c(OC)c1`, 0.8%; as for `Cn1c(CO)cnc1SCc1ccccc1`, 3.71%. On to `CC(C)NC(=O)CSc1ccccc1C(=O)NCc1ccc2c(c1)OCO2`, for which the inhibition is 2.19%. As for `O=C(Cn1ccc([N+](=O)[O-])n1)NCc1cccs1`, the figure is -8.7%; as for `Oc1ccc(/C=N/NC2=NCCCCC2)c(O)c1`, 2.04%. Take `COC(=O)c1cccc(N(C(=O)c2ccco2)C(C(=O)NC2CCCC2)c2ccco2)c1` (stereo not given): the inhibition is -2.29%. As for `Cc1cc2nc(C)n(CCCNC(=O)Nc3ccccc3)c2cc1C`, the figure is -0.81%; as for `COc1ccc(C2=NO[C@@H]3C(=O)N(Cc4ccccc4)C(=O)[C@H]23)cc1OC`, 7.58%; as for `COC(=O)/C(=C\Nc1ccccc1)NC(=O)c1ccc(Cl)cc1Cl`, 2.49%.

For the compound `CCCc1nc2sc3c(c2c(=O)n1NC(=O)CCCl)CCCC3`, the inhibition was 2.57%. As for `CCOC(=O)c1c(NC(=O)CCCN2CCOCC2)sc2c1CC(C)(C)OC2`, the figure is 7.6%; as for `CC1=NN(C(C)C)C(=O)C1`, -0.74%; as for `CCN(CC)C(=O)CN(c1cccc(OC)c1)S(=O)(=O)c1ccc(C)cc1`, -6.83%. With `CCOc1cc2[nH]c(=O)n(CCC(=O)NCc3ccc(OC)cc3)c(=O)c2cc1OCC`, the inhibition is 7.75%. For `O=C(COC(=O)c1ccccc1NC(=O)c1ccco1)Nc1ccc2c(c1)OC(F)(F)O2` the value was -1.26%. As for `O=[N+]([O-])c1ccccc1/C=N/n1c(COc2ccccc2)n[nH]c1=S`, the figure is 2.36%. As for `O=C(c1ccc(CN2CCOCC2)cc1)N1CCN(c2ccccc2F)CC1`, the figure is -2.74%; as for `Cc1cc(N)n2nc(-c3ccc(C(C)(C)C)cc3)cc2n1`, -2.84%. With `N/C(=N\OC(=O)c1cc(-c2ccccc2)nc2ccccc12)c1ccncc1`, the inhibition is -5.76%. As for `O=C(COc1ncnc2c(Cl)cc(Cl)cc12)N1CCN(S(=O)(=O)c2ccccc2)CC1`, the figure is -7.07%; as for `Cc1c(NC(=O)/C=C/C(=O)O)cccc1[N+](=O)[O-]`, -6.42%.

For the compound `CCOCc1nnc(NC(=O)CSc2ccc(C)cc2)s1`, the inhibition is 1.51%. `C/C(=N\NC(=O)c1nc(C)cc(C)n1)c1ccccc1`: the inhibition is 3.33%. As for `Cc1cc(C)nc(SC(C)C(=O)N/N=C/c2cccs2)n1` (stereo not given), the figure is 2.66%; as for `Cc1ccc2c(Cl)c(C(=O)NCCCn3ccnc3)sc2c1`, 8.67%. For `Cn1cnc([N+](=O)[O-])c1Nc1ccccc1O` the value was 2.1%. On to `O=S(=O)(Cc1cc(Sc2ccccc2)nc(-c2ccccc2)n1)c1ccccc1`, for which the inhibition was -3.64%. As for `CCOC(=O)C1=C(CN2CCc3ccccc32)NC(=O)NC1c1cc(C)ccc1C` (stereo not given), the figure is -2.91%. With `COC(=O)c1ccc(C2C(Oc3ccccc3C)C(=O)N2CCc2ccc(OC)c(OC)c2)cc1` (stereo not given), the inhibition was -5.62%. As for `O=[N+]([O-])c1ccc(C=Nc2ccc(Cl)cc2Cl)s1`, the figure is -0.13%. With `Cc1ccc(NC(=O)CSCC(=O)N2CCOCC2)cc1`, the inhibition is 1.18%. As for `c1ccc(-c2ccnc3nc(-n4cccc4)nn23)cc1`, the inhibition is -2.67%. As for `COc1ccccc1NC(=O)C1CCCN(c2cc(C)nc3ncnn23)C1` (stereo not given), the figure is -5.56%.
